Bioassay records deposited in PubChem BioAssay by several laboratories.
A selection: hits, their analogues and other compounds. The true share with any hit is near 0.96%.
HDAC3 inh: inhibitors of human histone deacetylase 3 | O15379 | recombinant HDAC3, fluorogenic peptide/trypsin coupled, fluorescence | inhibition, % at 8.3 µM | 320,000 compounds, 0.15% hits | AID 2718; in the data active = inhibition above about 26%, passing the limit was not always enough
DAGLB inh: blocks human DAGLB lipase activity; AID 504411; HEK293T DAGLB membrane lysate, EnzChek fluorogenic substrate; inhibition, % at 5.17 µM; Q8NCG7; 340,000 compounds, 0.059% hits; in the data active = inhibition above about 34%;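 note: 0% = enzyme with vehicle and 100% = wells lacking enzyme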
Target sequence (Q8NCG7 whole entry, looked up): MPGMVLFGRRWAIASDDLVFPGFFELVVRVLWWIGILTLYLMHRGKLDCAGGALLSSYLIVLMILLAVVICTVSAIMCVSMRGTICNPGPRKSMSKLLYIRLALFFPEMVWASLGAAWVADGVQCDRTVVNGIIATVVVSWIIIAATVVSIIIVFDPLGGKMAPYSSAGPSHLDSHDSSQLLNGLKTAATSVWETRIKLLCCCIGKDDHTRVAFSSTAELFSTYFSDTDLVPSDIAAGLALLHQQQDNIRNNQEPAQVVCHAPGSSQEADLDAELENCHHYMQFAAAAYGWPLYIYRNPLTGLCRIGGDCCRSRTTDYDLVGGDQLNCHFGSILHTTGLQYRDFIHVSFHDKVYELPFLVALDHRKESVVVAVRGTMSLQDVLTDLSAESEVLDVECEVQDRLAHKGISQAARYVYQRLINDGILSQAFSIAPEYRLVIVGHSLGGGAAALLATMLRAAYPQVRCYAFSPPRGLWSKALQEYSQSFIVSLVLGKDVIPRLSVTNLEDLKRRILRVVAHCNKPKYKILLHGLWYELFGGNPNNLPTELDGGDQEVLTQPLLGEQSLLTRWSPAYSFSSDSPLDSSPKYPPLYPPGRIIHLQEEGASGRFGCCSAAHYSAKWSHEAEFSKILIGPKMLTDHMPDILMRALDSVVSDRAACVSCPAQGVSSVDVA
MIN6 prolif: inducers of beta-cell replication in MIN6 cells; 330,000 compounds, 0.29% hits; AID 2380; proliferation, % at 10 µM; MIN6 cells proliferation, ATPlite luminescence, 48 h; cells starved in 0.2% serum; 100% = growth in 10% serum;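 active = compounds whose signal lies at least 3.5 SD above the mean of all wells on their plate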;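 note: 0% = DMSO-treated cells in low-serum medium and 100% = 10% serum control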
Rtt109 HAT inh: inhibitors of Candida albicans Rtt109/Vps75 histone acetyltransferase; purified Rtt109/Vps75, ThioGlo CoA-SH fluorescence, 4 h; inhibition, % at 34.9 µM; 330,000 compounds, 0.16% hits; AID 540336;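 active = inhibition of at least 50% in every replicate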
V-ATPase pHluor: regulators of yeast V-ATPase proton transport; 350,000 compounds, 0.37% hits; response, % at 10 µM; S. cerevisiae, pHLuorin cytosolic pH fluorescence; AID 504577; in the data active = response mostly above about 7.3%, no sharp cut-off; inactive = mostly below about 5.4%; note: actives read high
VATPase regulator: regulators of yeast V-ATPase proton transport; S. cerevisiae pHLuorin cytosolic pH; 980 compounds, 2% hits; response, % at 10 µM; AID 602197; shares compounds with V-ATPase pHluor; in the data active = response above about 24%;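 note: plate controls were vehicle wells for no effect and positive control wells for full effect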
The depositor's hits bear a star; . = no result given.

SMILES | HDAC3 inh | DAGLB inh | MIN6 prolif | Rtt109 HAT inh | V-ATPase pHluor | VATPase regulator
N#CCc1c(C#N)c(N)nc(N2CCCC(O)C2)c1C#N (stereo not given) | -2 | 2 | -2 | -28 | 11* | 0
O=C(NCC1CCCCC1)c1cc([N+](=O)[O-])ccc1Cl | 3 | -1 | -1 | -4 | 2 | .
N#CCc1c(C#N)c(N)nc(N2CCCC(CO)C2)c1C#N (stereo not given) | -5 | -3 | -1 | -7 | -1 | .
CCOC(=O)C1(Cc2cccc(OC)c2)CCCN(C(=O)c2cc(C)oc2C)C1 (stereo not given) | -2 | -5 | 1 | 1 | 1 | .
Clc1ccccc1OCCCOc1cccc2cccnc12 | -2 | -7 | -4 | -9 | 12* | 20
CCOc1ccc(-n2c(SCC(=O)NCc3ccco3)nc3c([nH]c4ccccc43)c2=O)cc1 | 2 | 3 | -2 | 2 | 10.0* | 2
CC(=O)c1c(C)[nH]c(C(=O)NCc2cccc(Cl)c2)c1C | 3 | 0 | -2 | 1 | 9.6* | -2
O=C(COC(=O)CCNS(=O)(=O)c1cccs1)Nc1ccccc1 | -4 | -2 | -6 | -2 | -1 | .
Cc1c(C(=O)Nc2ccccc2)cnn1-c1ccccc1 | -5 | 1 | -1 | -6 | -1 | .
CCOc1ccc(NC(=O)CSc2nc(N3CCOCC3)nc(N3CCOCC3)n2)cc1 | -1 | 1 | -1 | 1 | 8.7* | 1
CC(=O)c1cnn(-c2ccc(Cl)cc2)c1C | 1 | -7 | -2 | 0 | 0 | 0
Cc1cc(C)c(OCCOCCN2CCCC2)c(C)c1 | 0 | 1 | 0 | -10 | -3 | .
CCOC(=O)C1CCN(C(=O)COC(=O)/C=C/c2ccccc2)CC1 | 3 | -1 | -3 | 6 | 9.4* | -5
CC(OC(=O)Cc1n[nH]c(=O)c2ccccc12)C(=O)Nc1ccccc1[N+](=O)[O-] (stereo not given) | 4 | 0 | 3 | -9 | -3 | .
COCCCn1c(C(=O)NCCN2CCOCC2)cc2c(=O)n3cccc(C)c3nc21 | . | 0 | 1 | -109 | 8.2* | 7
COc1ccc(CC(NC(C)=O)C(=O)NC2CCN(c3nc(C)cc(C)c3C#N)CC2)cc1OC (stereo not given) | -5 | 2 | 2 | -6 | -4 | .
CC(C)CCc1noc(CN2CCN(CC(=O)NC(C)C)CC2)n1 | -2 | 0 | -2 | 16 | -5 | .
CCN(CC(F)(F)C(F)F)S(=O)(=O)c1ccc(NC(=O)OC)cc1 | 0 | -1 | -1 | 4 | -5 | .
COc1ccc(C)cc1NC(=O)c1sc2ncn(CC(=O)N3CCCCC3)c(=O)c2c1C | 5 | 0 | -3 | -6 | 6 | .
COC(=O)C1=NNC2(c3ccc(Cl)cc3)C(=O)N(c3ccc(Cl)cc3)C(=O)C12 (stereo not given) | 12 | 0 | 1 | -8 | 0 | .
CC1=C(C(N)=O)C(c2ccc(Cl)cc2)n2nc(CCCO)nc2N1 (stereo not given) | 5 | -5 | 1 | -9 | 2 | .
COc1cc(OC)c(NC(=O)c2sc3ncn(CC(=O)N4CCOCC4)c(=O)c3c2C)cc1Cl | 2 | -1 | -2 | -2 | 6.4* | -12
CCCC(OC(=O)CN1C(=O)COc2ccccc21)C(=O)NC1CCCC1 (stereo not given) | 1 | 3 | -3 | -3 | -5 | .
CC1=C(C(N)=O)C(c2cccc(O)c2)n2nc(CCCO)nc2N1 (stereo not given) | 9 | -2 | -5 | 3 | 7.2* | -2
Cc1cc(C)c(OCCOCCN2CCNCC2)c(C)c1 | 2 | -5 | 0 | 5 | 16* | 0
SMILES | HDAC3 inh | DAGLB inh | MIN6 prolif | Rtt109 HAT inh | V-ATPase pHluor | VATPase regulator
COC(=O)c1c(NC(=O)COC(=O)CCNS(=O)(=O)c2ccccc2)sc(C)c1C | 8 | 3 | 6 | 5 | 2 | .
O=C(NCCc1cccs1)c1ccc(Cl)c(Cl)c1 | 5 | -3 | -3 | 0 | 8.8* | 1
CCOC(=O)c1c(NC(=O)COC(=O)CCNS(=O)(=O)c2ccccc2)sc(C(=O)NC)c1C | . | -1 | . | -2 | 9.8* | 1
CCOc1ccccc1NC(=O)CCS(=O)(=O)c1cccc2nonc12 | -12 | 0 | 2 | -20 | 0 | .
CC(=O)c1sc(=S)n(-c2ccc(Cl)cc2)c1C | 0 | -4 | -3 | 3 | 0 | 4
O=C(NCC1CCCCC1)c1ccccc1[N+](=O)[O-] | 3 | -1 | 1 | -2 | 13* | 1
COc1ccc(-c2c(C)n([O-])c3c([n+]2=O)CCCC3)cc1 | 11 | -1 | -1 | -3 | 10* | 8
COc1ccc(-c2nnc(NC(=O)c3ccccc3C)o2)cc1 | -6 | -3 | -3 | 0 | 12* | 7
CC(O)(CS(=O)(=O)Cc1ccccc1)c1ccccc1 (stereo not given) | 5 | -2 | 2 | 2 | 1 | .
